Results from PubChem BioAssay (NCATS).
Inconclusive results are not listed. Entries that show only a call come without a potency. The source made the active and inactive calls. Unless noted, calls follow the shape of the dose curve; as a rule, active = well fitted curve in the direction sought with a large enough effect; inconclusive = small, poorly fitted or top-dose-only effect, or another doubt; inactive = no such curve, though single readings can be large; an effect the other way counts as inactive or inconclusive.

Columns and labels:
[1] = P-glycoprotein substrates identified in KB-8-5-11 adenocarcinoma cell line, qHTS therapeutic library screen (AID 1346987); also: nearly all actives have a fitted effect of over 65% in size; also: potency is read from the fitted curve at half-maximal effect
Method in brief: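 P-gp-mediated resistance screen: KB-8-5-11 cells treated 72 h with compounds in dose-response. CellTiter-Glo viability.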

[2] = biological target: Glutathione peroxidase 1 (Homo sapiens) (UniProt P07203); test: Primary qHTS Assay for Inhibitors of Recombinant Selenoprotein Glutathione Peroxidase 1 (GPX1) (AID 1845191); also: nearly all actives have a fitted effect of over 65% in size
Method in brief: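 Recombinant GPX1 (10 nM final) was preincubated with compound for 30 min at room temperature, then reacted with 1 mM GSH, 0.5 mM CHP, 0.5 mM NADPH and 100 nM glutathione reductase; NADPH fluorescence (340/450 nm) was read at 0 and 15 min.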

[3] = qHTS to identify inhibitors of the type 1 interferon - major histocompatibility complex class I in skeletal muscle: primary screen against the NCATS Mechanism Interrogation Plate v5.0 (MIPE) Libary (AID 1347411); also: nearly all actives have a fitted effect of over 65% in size
Method in brief: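 Cells were genome-edited human myoblasts carrying a HiBit tag on endogenous HLA-B. They were treated with IFN-beta (4.0 ng/ml) and titrated compounds (top 46 uM) for 24 hrs before lytic HiBiT detection.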

[4] = Primary qHTS for inhibitors of nuclear receptor binding SET domain protein 2 (NSD2) in an isogenic RCH-ACV NSD2 p.E1099K mutant (9B) (AID 1645876); also: potency is read from the fitted curve at half-maximal effect; nearly all actives have a fitted effect of over 70% in size
[5] = Primary qHTS for inhibitors of nuclear receptor binding SET domain protein 2 (NSD2) in an RCH-ACV wild type WT cells (2C) (AID 1645877); also: potency is read from the fitted curve at half-maximal effect; nearly all actives have a fitted effect of over 70% in size
[6] = qHTS drug screen for cell cycle checkpoint inhibitors in PARPi-resistant BRCA-mutant ovarian cancer cell lines. (AID 1963452; calls by dose curve); conditions: PEO1/OlaR viability, CellTiter-Glo luminescence, 96 h, stronger effect = lower value
Method in brief: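 PEO1, PEO4 and PEO1/OlaR ovarian cancer cells, 600 per well, exposed 96 h at 37C to a dilution series. Viability read by CellTiter-Glo luminescence, normalized to DMSO and empty wells; activity summarized as Z-AUC.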

Glutathione peroxidase 1 (Homo sapiens), sequence (P07203 whole entry, looked up): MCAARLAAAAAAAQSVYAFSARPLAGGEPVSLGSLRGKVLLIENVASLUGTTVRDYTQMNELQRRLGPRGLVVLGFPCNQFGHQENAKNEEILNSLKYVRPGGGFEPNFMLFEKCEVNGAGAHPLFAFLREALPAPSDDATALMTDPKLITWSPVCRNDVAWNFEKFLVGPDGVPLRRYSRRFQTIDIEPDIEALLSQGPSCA

With `O=C(/C=C/c1cccnc1)c1ccncc1` the Potency [1] was “inactive” and the Potency [2] was “inactive”.

In the case of `CN(CCO)C1CCN(c2ccc(Nc3ncc4c5ccnc(F)c5n(C5CCCC5)c4n3)nc2)CC1`, the Potency [1] is reported as 11.2 µM (active), the Potency [3] is reported as “inactive” and the Potency [4] is reported as 0.574 µM (active). The Potency [5] was 512 nM (active), the Potency [2] was “inactive” and the Z-AUC [6] was -1.43 (inactive). The Z-AUC ([6]; measured here: PEO1 parental Z-AUC) was -0.563 and the Z-AUC ([6]; measured here: PEO4 Z-AUC) was -1.

With `COc1cc(Br)c(C[N+]2(CCOCCC3CCC4CC3C4(C)C)CCOCC2)cc1OC` (centres undefined) the Potency [1] was “inactive”.

With `O=Nc1c2[nH]c3ccccc3nc-2c2ccccc12` the Potency [1] was “inactive”, the Potency [4] was 13 µM (active) and the Potency [2] was “inactive”.
